# Most compounds without a hit are left out; they make up all but 0.47% or so of the library.
# Apoferritin bind = binds horse apoferritin like a general anesthetic | Potency, µM (titrated, usually from 77.5 µM), for inactives: at the highest dose activity change, negative = displacement, hits mostly inhibitors | hit rate 0.074% among 350,000 | apoferritin/1-aminoanthracene competitive binding, fluorescence; further: potency means the concentration at half of the fitted maximal effect; on the % scale 0 is the no-effect control and ±100 the full control effect; nearly all actives have a fitted effect of over 20% in size
# Target sequence (P02791 2-175 limits assumed): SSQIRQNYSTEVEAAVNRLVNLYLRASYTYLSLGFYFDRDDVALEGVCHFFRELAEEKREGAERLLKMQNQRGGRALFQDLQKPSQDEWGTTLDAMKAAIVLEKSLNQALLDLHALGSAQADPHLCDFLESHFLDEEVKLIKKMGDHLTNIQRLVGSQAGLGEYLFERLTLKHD
#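 Probe: 1-aminoanthracene (50% saturated, PBS). Protein: horse-spleen apoferritin, 10 uM. Incubation: 10 min, room temperature. Detection: 380 nm excitation, 535 nm emission. Analysis: normalized response, four-parameter Hill.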
# CCT chaperon mod = modulators of cytosolic chaperonin (CCT/TRiC) activity | purified chaperonin ATPase assay, HTRF ADP detection, 30 min | activity change, % (concentration not given with the values), hits read low | hit rate 0.3% among 360,000 | AID 651819; in the data active means activity change below about -30%; further: on the % scale 0 is the no-effect control and ±100 the full control effect
#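 TRiC (40 or 20 nM final, by batch activity) in 30 mM Tris pH 7.4, 100 mM KCl, 5 mM MgCl2, 1 mM DTT was treated with compound at 76 uM single dose, then 10 uM ATP, 30 min at 37 °C. ADP was read by HTRF Transcreener.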
# AT treatment = potential ataxia-telangiectasia treatments restoring KAP-1 phosphorylation | hit rate 0.19% among 320,000 | F2112 A-T fibroblasts, KAP-1 phosphorylation AlphaLISA; neocarzinostatin DNA damage 30 min before lysis | Potency, µM (highest dose often 57.5 µM), without a hit: top-dose activation, hits mostly activators | AID 485349; further: potency means the concentration at half of the fitted maximal effect; % of control where 0% means no effect; nearly all actives have a fitted effect of over 45% in size
#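 ATM-like activity read as KAP-1 phosphorylation via AlphaLISA donor/acceptor antibody pairs after lysis and 6 hr at 25C. Cells were ATM-null patient fibroblasts (F2112, hTERT), dosed 60 min, then exposed to the DSB inducer NCS for 30 min.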
# Mm-Cpn inhibitor = blocks the Methanococcus maripaludis chaperonin Mm-Cpn | purified Mm-Cpn ATPase, ADP Transcreener TR-FRET | Potency, µM (titrated, usually from 76.9 µM), inactives show at the highest dose activity, negative = inhibition, hits mostly inhibitors | hit rate 0.031% among 330,000 | AID 504842; further: potency means the concentration at half of the fitted maximal effect; on the % scale 0 is the no-effect control and ±100 the full control effect; nearly all actives have a fitted effect of over 80% in size
#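 Compound-treated chaperonin, 25 nM final, turns over 10 uM ATP at 37°C for 30 min following a 10 min preincubation; ADP generated competes with ADP-d2 for Eu-cryptate antibody, lowering FRET.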
# * hit, by the source's call; ? = inconclusive; / = not tested or not shown; ! = a repeat was not active; [ ] = another dose, or the depositor's remark. Unless noted, the call rests on the fitted dose curve; in most records, active means well fitted curve in the direction sought with a large enough effect; inconclusive means small, poorly fitted or top-dose-only effect, or another doubt; inactive means no such curve, though single readings can be large; an effect the other way counts as inactive or inconclusive.
SMILES,Apoferritin bind,CCT chaperon mod,AT treatment,Mm-Cpn inhibitor
CC(=O)Nc1sc(/C(C#N)=C/c2ccc(Cl)c(Cl)c2)nc1-c1ccc(C)cc1,9.2%,-0.4,15.8µM*,-4.5%
COc1cc(C2c3c(oc4ccccc4c3=O)C(=O)N2c2nnc(C(C)C)s2)cc(OC)c1OC (stereo unspecified),-4.6%,/,/,/
O=C1C(Cl)=C(Nc2ccccc2)C(=O)c2ccccc21,-10.1%,-1.9,5.01µM*,-0.8%
CCc1nnc(NC(=O)CCn2cnc3ccccc3c2=O)s1,-12.0%,-30.8*,-2.4%,-0.2%
Cc1ccc(CNc2ncnc3c2nnn3C)cc1,-2.8%,/,/,/
Cc1ccc2oc(=O)c3cc(C(=O)Nc4ccc(C)c(F)c4)sc3c2c1,4.3%,/,/,/
CC1CCN(c2oc(/C=C/c3ccc(F)cc3)nc2C#N)CC1,83.3%,/,/,/
CCCNC(=O)C(Cc1ccccc1F)NC(=O)c1ccc(C#N)cc1 (stereo unspecified),/,-1.5,8.7%,-0.6%
CC(=O)Nc1nonc1-c1nnc(SCC(=O)Nc2ccc(C)cc2)n1-c1ccccc1,-20.3%,/,/,/
CCCNC(=O)NCCC12CC3CC(CC(C3)C1)C2,?,-4.4,1.8%,1.4%
COc1ccc(NC(=O)CCCCCN2C(=O)c3cccc([N+](=O)[O-])c3C2=O)c(OC)c1,-7.4%,-38.6*,4.6%,-2.5%
O=C1/C(=C/c2ccc(O)c(O)c2)Oc2ccccc21,-6.1%,/,/,/
COc1ccccc1C1(O)CCN(CC(=O)Nc2nc(-c3ccccc3)cs2)CC1,-23.1%,-45.6*,-2.5%[11.5 µM],-0.4%
CN=C(NC#N)SCC(=O)c1ccc(Cl)cc1Cl,-18.4%,-38.0*,2.2%,0.4%
CC1(C)C(=O)OC(C(=O)c2ccc(Cl)cc2)C(C)(C)C1=O (stereo unspecified),?,0.6,5.9%,1.2%
COc1cc(/C=N/n2cnnc2)ccc1OCCOc1ccccc1,-11.1%,-3.0,1.1%,-0.4%
COc1ccc(C)c2sc(N(Cc3cccnc3)C(=O)CCc3ccccc3)nc12,5.5%,/,/,/
O=C(c1cc2cc(Br)ccc2[nH]1)N1CCc2ccccc21,-7.5%,-38.2*,-2.2%,-4.3%
COc1cccc(OCc2nc3c4cnn(-c5ccccc5)c4ncn3n2)c1,-16.3%,-6.0,-8.5%,0.8%
O=C(O)C(Cc1cn[nH]n1)=NO,1.1%,-51.3*,4.2%,-2.6%
CC(=O)Nc1sc(N/N=C/c2ccc(C)cc2)nc1-c1ccc(C)cc1,-4.1%,-1.7,-30.8%,-1.7%
Cc1c(C(=O)N2CCOCC2)oc2ccc(S(=O)(=O)N3CCCC3)cc12,12.4%,-7.3,-0.6%,35.5µM*
CCN(CC)CCNC(=O)c1ccc(Cn2c(SCc3ccccc3)nc3cccnc32)cc1,-18.5%,/,/,/
CCC(=O)N1CCN=C1SCc1ccccc1Cl,?,-63.1*,11.8%,0.2%
Cc1cccc(CSc2ncc(Cl)c(C(=O)Nc3nnc(C)s3)n2)c1,14.1µM*,/,/,/
SMILES,Apoferritin bind,CCT chaperon mod,AT treatment,Mm-Cpn inhibitor
Cc1ccc(C)c(-c2ccc(=O)n(Cc3c(F)cccc3Cl)n2)c1,44.7µM*!,-2.4,-2.7%,0.7%
CCc1ccccc1NC(=O)N1CCC(CN2CCc3ccccc3C2)CC1,-8.3%,/,/,/
Cc1cccc(CCNC(=O)c2ccc3c(c2)N(Cc2ccccc2F)C(=O)c2ccccc2S3)c1,1.1%,/,/,/
COC(=O)[C@@]1(Cc2ccccc2)[C@H]2c3cc(C(=O)N(C)C)n(Cc4ccc(S(C)(=O)=O)cc4)c3C[C@H]2CN1C(=O)c1ccccc1,-14.0%,/,/,/
Cc1cccc(C)c1N=Nc1c(C)cc(O)cc1C,25.1µM*,-9.7,?,-2.5%
CC(NC(=O)C1CCCC1)C1CC2CCC1C2 (stereo unspecified),-20.3%,-40.8*,/,-0.4%
CCc1cccc(C)c1NC(=O)c1cc(S(=O)(=O)N2CCOCC2)cn1C,4.1%,/,/,/
CC(NC(=O)C1CC=CCC1C(=O)O)C1CC2CCC1C2 (stereo unspecified),-10.8%,-0.4,-7.0%,0.4%
